Source: PubChem BioAssay AID651820 (National Center for Advancing Translational Sciences (NCATS), 2012)
Among all 340,000 compounds or so, about 12,000 (3.5%) were called active. A call without a number means that no potency is given here. Roughly 18% stayed inconclusive and do not appear here. Calls follow the shape of the dose curve; as a rule, active = well fitted inhibition curve with a large enough effect; inconclusive = small, poorly fitted or top-dose-only effect, or another doubt; inactive = no such curve, though single readings can be large or run the other way. Only a selection was taken, and actives are over-represented in it overall.

assay: qHTS Assay for Inhibitors of Hepatitis C Virus (HCV); details: Huh7.5.1 HCVcc-Cre infection, luciferase reporter, 44 h; series mostly up to 41.8 µM
In short: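 Antiviral activity was scored by luciferase reporter output from cells infected with HCVcc-Cre (~0.5 moi) in presence of compound, 44 h infection period, cells seeded 1,000/well 4 h prior.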
Potency is read from the fitted curve at half-maximal effect.

SMILES | Potency
O=c1[nH]c(-c2cccs2)nc2ccccc12 | inactive
O=C(CN1C(=O)NC2(CCOc3ccccc32)C1=O)Nc1cccc([N+](=O)[O-])c1 (stereo not given) | inactive
Cc1csc(NC(=O)c2ccc(C)s2)n1 | inactive
CC(C)(C)OC(=O)C[C@@H]1C/C=C\C[C@@H](CC(=O)N[C@@H](CO)Cc2ccccc2)C(=O)N2CCC[C@H]2COC1=O | inactive
CCN(CC)S(=O)(=O)c1ccc2nc(COC(=O)c3n[nH]c4ccccc34)[nH]c2c1 | 12.6 µM (active)
Cc1cc(OCCCCOc2ccc(C#N)cc2)ccc1[N+](=O)[O-] | 8.91 µM (active)
CC1CCc2sc3nc(N4CCN(CCO)CC4)n4ncnc4c3c2C1 (stereo not given) | 20 µM (active)
COc1ccc(S(=O)(=O)NCc2ccc(C(=O)N3CCC4(CC3)OCCO4)cc2)cc1 | inactive
Cc1ccc(C(=O)Nc2nnc(-c3cccs3)s2)cc1C | inactive
CCc1cccc(CC)c1NC(=S)Nc1ccc2cn[nH]c2c1 | inactive
COc1ccc(-c2c(-c3cc(OC)cc(OC)c3)n(C)c3ccc(-c4ccn[nH]4)cc23)cc1 | 11.2 µM (active)
O=C(COC(=O)COc1cc(Cl)c(Cl)cc1Cl)NC1CC1 | inactive
CCOc1cc(/C=N/O)cc(Br)c1OC | 8.91 µM (active)
Nc1ncnc2c1cnn2C1CC(O)C(CO)O1 (stereo not given) | inactive
OCCN1CCN(c2nnc(-c3ccccc3)c3ccccc23)CC1 | inactive
Cc1nc(Nc2ccc3c(c2)OCCO3)c2nnn(Cc3ccccc3Cl)c2n1 | 10 µM (active)
CCOCCCNc1nc(-c2ccccc2)nc2ccccc12 | inactive
O=C(CCN1CCN(C/C=C/c2ccccc2)CC1)Nc1ccccc1Cl | inactive
COc1ccc(OCC(=O)NNC(=O)C2CCC2)cc1 | inactive
Cc1ccc(C(CC(=O)O)Nc2nc(N3CCCCC3)nc(N3CCCCC3)n2)cc1 (stereo not given) | inactive
COc1ccc(OC)c(NC(=O)COC(=O)Cc2ccsc2)c1 | inactive
O=C(NCc1ccccc1Cl)C(=O)NCC1CCCN1S(=O)(=O)c1cccs1 (stereo not given) | inactive
N#CC1(Nc2ccc(-c3ccc(Cl)cc3)cc2)CCCC1 | inactive
COc1ccc(CCN(C(=O)COc2ccccc2)c2nc(-c3ccccc3)cs2)cc1OC | inactive
O=S1(=O)CCOC[C@H](Cc2ccccc2)N1Cc1ccccc1Br | inactive
CC(C)c1ccc(C=NNc2ccc([N+](=O)[O-])cn2)cc1 | inactive
Cc1c(Cl)cnc(NC(=O)COC(=O)C2CCCC2)c1Cl | inactive
Cc1ccc(CNC(=O)Cn2cnc3c(NCc4ccccc4)ncnc32)o1 | inactive
CCN(CC)CCCNC(=O)c1cn(C)c2ccc(S(=O)(=O)N(C)C3CCCCC3)cc2c1=O | inactive
CN(C(=O)CSc1nnc(-c2ccc(C(C)(C)C)cc2)n1C)C1CCS(=O)(=O)C1 (stereo not given) | inactive
